Data: paper PMC7862700, “An all-to-all approach to the identification of sequence-specific readers for epigenetic DNA modifications on cytosine”

What was measured:
Test in all cases: DAPPL (digital affinity profiling via proximity ligation, sequencing); 10 mM Tris-HCl pH 7.5, 50 mM NaCl, 1 mM DTT, 4% glycerol, room temperature, 30 min; GST-TFs on glutathione beads, 16-mer random dsDNA library, 0.1% formaldehyde crosslink after washing; high values mean tight binding
[1] = target: T1, FEV (Homo sapiens, UniProt Q99581 1-238); details: protein: recombinant; tags: N-terminal GST; dsDNA, one strand shown
T1 sequence: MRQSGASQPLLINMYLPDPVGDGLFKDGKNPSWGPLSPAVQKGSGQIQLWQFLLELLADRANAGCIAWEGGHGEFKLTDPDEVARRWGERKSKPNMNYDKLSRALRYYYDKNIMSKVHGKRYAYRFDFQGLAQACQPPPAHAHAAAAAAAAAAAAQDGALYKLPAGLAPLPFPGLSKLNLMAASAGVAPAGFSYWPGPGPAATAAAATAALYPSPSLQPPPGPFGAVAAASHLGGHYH
Procedure, shortened: (§1)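 Pools of DNA-barcoded human transcription factors, expressed in yeast as GST fusions on glutathione beads and combined with a tag-only sample, were incubated with 200 nmole of a 16-mer random double-stranded DNA library. Incubation took 30 min at room temperature in Tris/NaCl/DTT/glycerol buffer and was followed by washing, 0.1% formaldehyde crosslinking, proximity ligation (BsaI/T4 ligase, 1 h, 37 °C), PCR amplification and sequencing on an Illumina NextSeq500. Binding signal is the ratio of a hexamer's read frequency for a factor to its frequency for the tag-only sample.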

[2] = target: ETV5 (Homo sapiens, UniProt P41161 1-510); details: protein: recombinant; tags: N-terminal GST; dsDNA, one strand shown
Chain of ETV5 (P41161 whole entry): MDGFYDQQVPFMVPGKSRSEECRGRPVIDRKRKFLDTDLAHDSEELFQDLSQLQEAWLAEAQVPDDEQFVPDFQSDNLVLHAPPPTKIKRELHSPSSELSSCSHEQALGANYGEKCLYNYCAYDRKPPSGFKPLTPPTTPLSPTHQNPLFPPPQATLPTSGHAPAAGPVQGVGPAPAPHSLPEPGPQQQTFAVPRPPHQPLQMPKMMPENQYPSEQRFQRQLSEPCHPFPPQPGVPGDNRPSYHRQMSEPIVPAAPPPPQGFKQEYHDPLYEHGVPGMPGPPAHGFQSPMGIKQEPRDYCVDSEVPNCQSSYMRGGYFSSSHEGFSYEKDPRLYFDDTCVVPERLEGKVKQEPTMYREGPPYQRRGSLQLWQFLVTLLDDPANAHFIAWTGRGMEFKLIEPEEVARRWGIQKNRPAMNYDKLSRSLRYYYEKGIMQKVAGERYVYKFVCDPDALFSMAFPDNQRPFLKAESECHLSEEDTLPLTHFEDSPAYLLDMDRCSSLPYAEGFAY
Procedure, shortened: as §1

[3] = target: HSF1 (Homo sapiens, UniProt Q00613 1-529); details: protein: recombinant; tags: N-terminal GST; chain copies: 3; dsDNA, one strand shown
Chain of HSF1 (Q00613 whole entry): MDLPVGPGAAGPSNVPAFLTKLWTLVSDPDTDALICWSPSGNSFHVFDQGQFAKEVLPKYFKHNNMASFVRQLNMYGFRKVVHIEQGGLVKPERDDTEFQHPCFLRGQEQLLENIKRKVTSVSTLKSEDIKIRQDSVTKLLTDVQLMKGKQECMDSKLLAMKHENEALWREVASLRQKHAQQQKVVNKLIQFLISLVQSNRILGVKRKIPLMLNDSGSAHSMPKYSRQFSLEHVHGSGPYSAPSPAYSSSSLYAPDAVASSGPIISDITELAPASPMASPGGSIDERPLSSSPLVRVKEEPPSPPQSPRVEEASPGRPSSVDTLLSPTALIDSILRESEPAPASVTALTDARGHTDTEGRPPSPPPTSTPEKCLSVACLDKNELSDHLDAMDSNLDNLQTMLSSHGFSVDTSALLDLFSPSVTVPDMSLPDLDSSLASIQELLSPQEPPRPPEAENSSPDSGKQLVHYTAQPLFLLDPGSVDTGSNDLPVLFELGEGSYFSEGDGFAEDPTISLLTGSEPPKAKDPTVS
Procedure, shortened: as §1

[4] = target: T2, SPIC (Homo sapiens, UniProt Q8N5J4 1-248); details: protein: recombinant; tags: N-terminal GST; dsDNA, one strand shown
T2 sequence: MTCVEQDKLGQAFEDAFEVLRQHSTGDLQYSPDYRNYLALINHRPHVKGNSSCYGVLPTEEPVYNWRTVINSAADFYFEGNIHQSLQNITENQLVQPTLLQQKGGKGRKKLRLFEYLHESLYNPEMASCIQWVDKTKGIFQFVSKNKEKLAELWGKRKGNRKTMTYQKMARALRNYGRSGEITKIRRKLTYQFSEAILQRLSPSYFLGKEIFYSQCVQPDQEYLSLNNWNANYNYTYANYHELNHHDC
Procedure, shortened: as §1

[5] = target: ELF4 (Homo sapiens, UniProt Q99607 1-663); details: protein: recombinant; tags: N-terminal GST; dsDNA, one strand shown
Chain of ELF4 (Q99607 whole entry): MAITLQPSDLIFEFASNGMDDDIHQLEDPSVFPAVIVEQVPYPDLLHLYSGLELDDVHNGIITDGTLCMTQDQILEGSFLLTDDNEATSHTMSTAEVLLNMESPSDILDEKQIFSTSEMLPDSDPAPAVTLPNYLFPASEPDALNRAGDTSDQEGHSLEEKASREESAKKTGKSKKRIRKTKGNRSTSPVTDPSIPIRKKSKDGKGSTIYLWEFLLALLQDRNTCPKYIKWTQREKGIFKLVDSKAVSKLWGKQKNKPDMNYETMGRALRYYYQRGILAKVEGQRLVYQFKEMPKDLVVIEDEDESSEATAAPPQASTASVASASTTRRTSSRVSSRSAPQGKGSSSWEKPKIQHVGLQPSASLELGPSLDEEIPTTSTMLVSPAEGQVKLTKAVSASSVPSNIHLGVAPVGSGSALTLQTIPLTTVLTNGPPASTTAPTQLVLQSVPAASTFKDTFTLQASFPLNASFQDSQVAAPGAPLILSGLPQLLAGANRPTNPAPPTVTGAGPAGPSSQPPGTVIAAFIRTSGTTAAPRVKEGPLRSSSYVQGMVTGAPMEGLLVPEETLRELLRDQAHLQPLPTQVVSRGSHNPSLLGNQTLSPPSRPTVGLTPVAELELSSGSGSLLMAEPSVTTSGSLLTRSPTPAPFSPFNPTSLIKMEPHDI
Procedure, shortened: as §1

[6] = target: T3, ELK4 (Homo sapiens, UniProt P28324-2 1-405); details: protein: recombinant; tags: N-terminal GST; dsDNA, one strand shown
T3 sequence: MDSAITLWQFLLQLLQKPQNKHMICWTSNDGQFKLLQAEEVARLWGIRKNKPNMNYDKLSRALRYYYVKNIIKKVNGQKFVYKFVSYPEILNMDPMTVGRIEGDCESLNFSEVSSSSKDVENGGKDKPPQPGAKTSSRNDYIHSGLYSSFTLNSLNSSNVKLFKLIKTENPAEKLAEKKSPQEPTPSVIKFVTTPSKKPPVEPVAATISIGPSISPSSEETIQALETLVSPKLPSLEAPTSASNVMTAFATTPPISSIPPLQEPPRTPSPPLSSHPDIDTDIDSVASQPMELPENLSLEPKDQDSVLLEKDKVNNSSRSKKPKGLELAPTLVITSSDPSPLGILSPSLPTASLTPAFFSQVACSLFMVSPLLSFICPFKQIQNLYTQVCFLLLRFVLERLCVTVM
Procedure, shortened: as §1

[7] = target: T4, ETV2 (Homo sapiens, UniProt O00321 1-342); details: protein: recombinant; tags: N-terminal GST; dsDNA, one strand shown
T4 sequence: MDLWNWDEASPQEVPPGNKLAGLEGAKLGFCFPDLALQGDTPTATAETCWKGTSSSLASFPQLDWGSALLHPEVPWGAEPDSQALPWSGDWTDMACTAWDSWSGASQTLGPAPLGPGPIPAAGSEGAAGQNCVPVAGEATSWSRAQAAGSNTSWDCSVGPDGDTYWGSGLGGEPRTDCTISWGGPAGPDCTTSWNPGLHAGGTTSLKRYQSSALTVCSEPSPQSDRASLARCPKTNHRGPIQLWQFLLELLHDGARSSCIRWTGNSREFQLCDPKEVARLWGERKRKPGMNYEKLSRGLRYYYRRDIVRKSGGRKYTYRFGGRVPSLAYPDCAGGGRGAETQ
Procedure, shortened: as §1

[8] = target: T5, ELF3 (Homo sapiens, UniProt P78545 1-371); details: protein: recombinant; tags: N-terminal GST; dsDNA, one strand shown
T5 sequence: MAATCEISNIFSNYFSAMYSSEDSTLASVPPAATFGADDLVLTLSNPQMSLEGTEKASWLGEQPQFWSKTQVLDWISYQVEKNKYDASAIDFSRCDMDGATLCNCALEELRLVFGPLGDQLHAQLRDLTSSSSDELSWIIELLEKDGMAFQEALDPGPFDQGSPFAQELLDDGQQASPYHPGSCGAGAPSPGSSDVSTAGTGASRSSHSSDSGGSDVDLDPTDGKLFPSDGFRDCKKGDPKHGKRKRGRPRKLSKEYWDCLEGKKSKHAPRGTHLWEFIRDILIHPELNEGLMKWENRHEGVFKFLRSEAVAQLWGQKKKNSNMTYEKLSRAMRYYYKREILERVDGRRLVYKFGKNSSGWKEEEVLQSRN
Procedure, shortened: as §1

[9] = target: CRX (Homo sapiens, UniProt O43186 1-299); details: protein: recombinant; tags: N-terminal GST; dsDNA, one strand shown
Chain of CRX (O43186 whole entry): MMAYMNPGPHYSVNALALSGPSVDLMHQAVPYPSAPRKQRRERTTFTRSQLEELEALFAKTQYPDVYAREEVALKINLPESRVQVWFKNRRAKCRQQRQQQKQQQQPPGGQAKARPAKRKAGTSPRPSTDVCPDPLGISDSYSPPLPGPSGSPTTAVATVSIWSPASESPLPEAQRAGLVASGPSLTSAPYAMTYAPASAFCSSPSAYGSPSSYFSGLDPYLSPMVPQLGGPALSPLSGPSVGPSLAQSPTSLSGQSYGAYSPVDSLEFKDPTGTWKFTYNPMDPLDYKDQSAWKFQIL
Procedure, shortened: as §1

[10] = target: ETV1 (Homo sapiens, UniProt P50549 1-477); details: protein: recombinant; tags: N-terminal GST; dsDNA, one strand shown
Chain of ETV1 (P50549 whole entry): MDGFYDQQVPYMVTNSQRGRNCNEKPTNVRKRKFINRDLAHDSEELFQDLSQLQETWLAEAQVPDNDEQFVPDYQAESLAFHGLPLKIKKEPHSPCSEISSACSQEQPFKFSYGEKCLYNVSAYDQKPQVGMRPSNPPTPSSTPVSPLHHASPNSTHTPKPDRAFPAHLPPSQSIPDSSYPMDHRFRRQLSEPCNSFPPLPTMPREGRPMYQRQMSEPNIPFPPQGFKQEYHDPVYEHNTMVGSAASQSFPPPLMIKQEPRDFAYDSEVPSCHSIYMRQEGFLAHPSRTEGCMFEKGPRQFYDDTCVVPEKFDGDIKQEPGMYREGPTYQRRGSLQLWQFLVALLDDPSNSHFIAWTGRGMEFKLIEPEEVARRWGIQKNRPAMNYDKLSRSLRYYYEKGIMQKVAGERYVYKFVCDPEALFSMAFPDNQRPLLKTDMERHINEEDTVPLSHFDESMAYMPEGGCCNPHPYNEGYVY
Procedure, shortened: as §1

Sequence	binding signal [1]	binding signal [2]	binding signal [3]	binding signal [4]	binding signal [5]	binding signal [6]	binding signal [7]	binding signal [8]	binding signal [9]	binding signal [10]
TTTTAC	1.37 fold enrichment (6-mer frequency, TF over GST control)	1.36 fold enrichment (6-mer frequency, TF over GST control)	1.37 fold enrichment (6-mer frequency, TF over GST control)	1.4 fold enrichment (6-mer frequency, TF over GST control)	1.37 fold enrichment (6-mer frequency, TF over GST control)	1.41 fold enrichment (6-mer frequency, TF over GST control)	1.37 fold enrichment (6-mer frequency, TF over GST control)	1.4 fold enrichment (6-mer frequency, TF over GST control)	1.51 fold enrichment (6-mer frequency, TF over GST control)	1.46 fold enrichment (6-mer frequency, TF over GST control)
CATCTA	1.14 fold enrichment (6-mer frequency, TF over GST control)	1.15 fold enrichment (6-mer frequency, TF over GST control)	1.47 fold enrichment (6-mer frequency, TF over GST control)	1.34 fold enrichment (6-mer frequency, TF over GST control)	1.17 fold enrichment (6-mer frequency, TF over GST control)	1.33 fold enrichment (6-mer frequency, TF over GST control)	1.1 fold enrichment (6-mer frequency, TF over GST control)	1.33 fold enrichment (6-mer frequency, TF over GST control)	1.29 fold enrichment (6-mer frequency, TF over GST control)	1.16 fold enrichment (6-mer frequency, TF over GST control)
TGTTAA	1.1 fold enrichment (6-mer frequency, TF over GST control)	1.05 fold enrichment (6-mer frequency, TF over GST control)	1.3 fold enrichment (6-mer frequency, TF over GST control)	1.19 fold enrichment (6-mer frequency, TF over GST control)	1.17 fold enrichment (6-mer frequency, TF over GST control)	1.16 fold enrichment (6-mer frequency, TF over GST control)	1.06 fold enrichment (6-mer frequency, TF over GST control)	1.24 fold enrichment (6-mer frequency, TF over GST control)	1.67 fold enrichment (6-mer frequency, TF over GST control)	1.13 fold enrichment (6-mer frequency, TF over GST control)
AATGAG	1.14 fold enrichment (6-mer frequency, TF over GST control)	1.17 fold enrichment (6-mer frequency, TF over GST control)	1.05 fold enrichment (6-mer frequency, TF over GST control)	1.31 fold enrichment (6-mer frequency, TF over GST control)	1.14 fold enrichment (6-mer frequency, TF over GST control)	1.14 fold enrichment (6-mer frequency, TF over GST control)	1.46 fold enrichment (6-mer frequency, TF over GST control)	1.25 fold enrichment (6-mer frequency, TF over GST control)	1.08 fold enrichment (6-mer frequency, TF over GST control)	1.21 fold enrichment (6-mer frequency, TF over GST control)
TCACAC	1.35 fold enrichment (6-mer frequency, TF over GST control)	1.31 fold enrichment (6-mer frequency, TF over GST control)	1.06 fold enrichment (6-mer frequency, TF over GST control)	1.24 fold enrichment (6-mer frequency, TF over GST control)	1.36 fold enrichment (6-mer frequency, TF over GST control)	1.31 fold enrichment (6-mer frequency, TF over GST control)	1.29 fold enrichment (6-mer frequency, TF over GST control)	1.19 fold enrichment (6-mer frequency, TF over GST control)	1.07 fold enrichment (6-mer frequency, TF over GST control)	1.33 fold enrichment (6-mer frequency, TF over GST control)
TTTTAT	1.32 fold enrichment (6-mer frequency, TF over GST control)	1.26 fold enrichment (6-mer frequency, TF over GST control)	1.46 fold enrichment (6-mer frequency, TF over GST control)	1.39 fold enrichment (6-mer frequency, TF over GST control)	1.4 fold enrichment (6-mer frequency, TF over GST control)	1.26 fold enrichment (6-mer frequency, TF over GST control)	1.36 fold enrichment (6-mer frequency, TF over GST control)	1.32 fold enrichment (6-mer frequency, TF over GST control)	1.77 fold enrichment (6-mer frequency, TF over GST control)	1.3 fold enrichment (6-mer frequency, TF over GST control)
CCCGAC	1.38 fold enrichment (6-mer frequency, TF over GST control)	1.31 fold enrichment (6-mer frequency, TF over GST control)	1.19 fold enrichment (6-mer frequency, TF over GST control)	1.53 fold enrichment (6-mer frequency, TF over GST control)	1.29 fold enrichment (6-mer frequency, TF over GST control)	1.43 fold enrichment (6-mer frequency, TF over GST control)	1.46 fold enrichment (6-mer frequency, TF over GST control)	1.53 fold enrichment (6-mer frequency, TF over GST control)	1.06 fold enrichment (6-mer frequency, TF over GST control)	1.36 fold enrichment (6-mer frequency, TF over GST control)
TATTTG	1.39 fold enrichment (6-mer frequency, TF over GST control)	1.47 fold enrichment (6-mer frequency, TF over GST control)	1.43 fold enrichment (6-mer frequency, TF over GST control)	1.25 fold enrichment (6-mer frequency, TF over GST control)	1.3 fold enrichment (6-mer frequency, TF over GST control)	1.26 fold enrichment (6-mer frequency, TF over GST control)	1.27 fold enrichment (6-mer frequency, TF over GST control)	1.45 fold enrichment (6-mer frequency, TF over GST control)	1.71 fold enrichment (6-mer frequency, TF over GST control)	1.4 fold enrichment (6-mer frequency, TF over GST control)
